According to article PMC7819943, “Rice protein-binding microarrays: a tool to detect cis-acting elements near promoter regions in rice”:
The full ranking holds about 35,000 sequences; the median of “fluorescence intensity (a.u.)” is about 10,000, and the highest 2% start at about 52,000. What follows is part of a selection rich in the highest values, with near analogues and random picks from the rest.

What follows are sequences tested against T1, OsWOX13 (Oryza sativa, UniProt Q5QMM3 1-267) (assay: protein-binding microarray (RPBM); PBS, 2% BSA, 51.3 ng/ul salmon testes DNA, 50 uM zinc acetate, 200 nM TF, 25 C, 1 h; high values mean tight binding). Details: protein: recombinant; tags: N-terminal polyhistidine and DsRed monomer fusion (pET32a); label: CyDye5-dUTP incorporated in the synthesized complementary strand; 3' TTTTT single-stranded linker to array surface; dsDNA, one strand shown.
T1 sequence: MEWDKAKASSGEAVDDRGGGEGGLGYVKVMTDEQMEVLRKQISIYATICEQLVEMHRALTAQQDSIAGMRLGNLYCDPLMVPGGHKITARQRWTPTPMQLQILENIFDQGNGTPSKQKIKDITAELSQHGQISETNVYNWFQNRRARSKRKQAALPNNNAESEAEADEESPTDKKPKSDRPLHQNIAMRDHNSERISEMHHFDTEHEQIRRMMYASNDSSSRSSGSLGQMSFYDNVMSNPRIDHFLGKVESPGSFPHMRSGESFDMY
In short: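 An Axon 4000B scanner gave the binding signal as per-feature fluorescence intensity in arbitrary units. This followed washing of a custom Agilent array that had been incubated for 1 h at 25 °C with 200 nM protein in PBS, 2% BSA, salmon testes DNA and 50 µM zinc acetate. The proteins were transcription factors fused at the N-terminus to polyhistidine and DsRed, expressed in E. coli BL21-CodonPlus and purified on Ni–NTA.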

Sequence | binding signal
CTTGATTGGATCAGGATCATTTGGCATGGTTTACAAGGGCCGGAGTCACCTAGTGCAG | 65100 fluorescence intensity (a.u.)
CAAATAAACAGGGTTCAGTCAAACTCAAGTGAATGAATTGCGGAGTCACCTAGTGCAG | 11500 fluorescence intensity (a.u.)
CCTAATTAATCCATGATTAGTCATAAGTGTTACAATAATCCGGAGTCACCTAGTGCAG | 55500 fluorescence intensity (a.u.)
CATGATTAATTAAATATTAACGATCATAAATTTGAAAATTCGGAGTCACCTAGTGCAG | 29300 fluorescence intensity (a.u.)
GATTTAAACTGAAACGAACAGATTCTTTGTTCTTTGCATACGGAGTCACCTAGTGCAG | 9800 fluorescence intensity (a.u.)
TATGATATGTCAAATCCTATAATTTCTTCGTCCCAAAATGCGGAGTCACCTAGTGCAG | 3440 fluorescence intensity (a.u.)
TTAATTACTATCATTAGTGTTAAGTATATATTAACTAATGCGGAGTCACCTAGTGCAG | 25900 fluorescence intensity (a.u.)
ATACATTAATTTGATGCCCCAATAGAAGCACGCCAATCATCGGAGTCACCTAGTGCAG | 12000 fluorescence intensity (a.u.)
ATCCGTCATCTGATTTAATCTCATACGTCCGCTATCCTCCCGGAGTCACCTAGTGCAG | 4210 fluorescence intensity (a.u.)
TTAAATTGACTATAGTTGATTTGTAGCCTACAATTGGCAGCGGAGTCACCTAGTGCAG | 64600 fluorescence intensity (a.u.)
GGATAATGATTTGACATTGATTGCGGTCTCGTTATTTTCTCGGAGTCACCTAGTGCAG | 59500 fluorescence intensity (a.u.)
ATCTGATTGATACAGTACTTATTCACTGGAGTAGTATTTCCGGAGTCACCTAGTGCAG | 40800 fluorescence intensity (a.u.)
GCTAATTAAGTCCATTGCACATAGATCGATATGTGTACACCGGAGTCACCTAGTGCAG | 27700 fluorescence intensity (a.u.)
TTCAACCATAAATTGAATTGAATAGGACGGATGATGGTTACGGAGTCACCTAGTGCAG | 12700 fluorescence intensity (a.u.)
CTCATGATTTACGGCTGCTGGCCGCCGGGCTATTTAACCACGGAGTCACCTAGTGCAG | 10900 fluorescence intensity (a.u.)
TTCGATCCTGACTGGAATTGGATGCCTAGTTTGCCTTGCCCGGAGTCACCTAGTGCAG | 4190 fluorescence intensity (a.u.)
AACTTAATTTGATAAGAAAATTTAGTGGAGTCACCACAAGCGGAGTCACCTAGTGCAG | 44100 fluorescence intensity (a.u.)
AGACTTAATTGTAACTGTGTACTACTACGAGCTTAATCAGCGGAGTCACCTAGTGCAG | 28400 fluorescence intensity (a.u.)
TTGATTGTGAATTTATAATGTTTGGATATAATGATTACTTCGGAGTCACCTAGTGCAG | 34500 fluorescence intensity (a.u.)
ATTGTATCTAATTATTGGCAACATGGAAATTAATCTCTTGCGGAGTCACCTAGTGCAG | 9160 fluorescence intensity (a.u.)
CATCCAAATTGGCAAAGGCCGCCTCTTTCTTTAATTAACCCGGAGTCACCTAGTGCAG | 14100 fluorescence intensity (a.u.)
CAAATTGAAGAGGATGCATGAATTGGATTTGCAGGAGAAGCGGAGTCACCTAGTGCAG | 5250 fluorescence intensity (a.u.)
TTTATACGAAAATCAATAATTATAGCAGATATCCACAAGGCGGAGTCACCTAGTGCAG | 5700 fluorescence intensity (a.u.)

Sequence | binding signal
TTTTAATTACTGATCTTCTTACAATTGCTTTTATGCTGTCCGGAGTCACCTAGTGCAG | 19700 fluorescence intensity (a.u.)
CTGATTGATTCGTAATAGTAGAATAGGACATGTTACCATACGGAGTCACCTAGTGCAG | 64500 fluorescence intensity (a.u.)
GCCTAATTAGTCCATGATTAGCTATAAGTGCTACAATAACCGGAGTCACCTAGTGCAG | 28100 fluorescence intensity (a.u.)
TTCCGGACGTGTGATTGCGATGAGACGTGTTGCAATATCCCGGAGTCACCTAGTGCAG | 7260 fluorescence intensity (a.u.)
TACAACAAATCAATAATACTCAATTTCCATGTAGTTTGATCGGAGTCACCTAGTGCAG | 7890 fluorescence intensity (a.u.)
GCACAATCATGCTACTAATTACCCTTTTCAACCTATAAATCGGAGTCACCTAGTGCAG | 11200 fluorescence intensity (a.u.)
GATTAATTAATTAATCTCAATGATGGTAAATACATTCCCACGGAGTCACCTAGTGCAG | 63100 fluorescence intensity (a.u.)
TAAAATTTGGAACTGAAATTTCTAACATTTCGGGTCCATCCGGAGTCACCTAGTGCAG | 4680 fluorescence intensity (a.u.)
ATAATTATTATGTCTGGTAGGATAGGATTTAGATGGTAAGCGGAGTCACCTAGTGCAG | 5670 fluorescence intensity (a.u.)
TTGATAATTGGGCACCTATGCCCGACACATAAAACACACTCGGAGTCACCTAGTGCAG | 22200 fluorescence intensity (a.u.)
AATTACTGTCATGATTTGAATTTGCAATCATTTCCTGTACCGGAGTCACCTAGTGCAG | 18800 fluorescence intensity (a.u.)
GAATCTATTGAGCCTAATTAATCCATGATTAGCCTATGTGCGGAGTCACCTAGTGCAG | 7730 fluorescence intensity (a.u.)
ATAGCTATATCAATCTAGAATTGGATTAGATATATCTCGACGGAGTCACCTAGTGCAG | 6040 fluorescence intensity (a.u.)
TATTAAATTGGCTATAGGTGATTTGGAGCTAATAGTTAGCCGGAGTCACCTAGTGCAG | 24000 fluorescence intensity (a.u.)
AGAGAATTGAATTAATCCGTGTGATATATCACTAAAATTCCGGAGTCACCTAGTGCAG | 5900 fluorescence intensity (a.u.)
AGGACATAATTTTAATGGGGAAATTGGTTCCATACCATCTCGGAGTCACCTAGTGCAG | 20500 fluorescence intensity (a.u.)
ATAACTATTTAATTGACATGCAATAAATATAAATGGGTAGCGGAGTCACCTAGTGCAG | 52600 fluorescence intensity (a.u.)
CAGCCGGATTGATTGCGTAGCTGTGTGCAAGGCTGGGCGACGGAGTCACCTAGTGCAG | 35900 fluorescence intensity (a.u.)
TCTTGATTGAAACAATCTTTTGATCCCATAATCTTGCCCGCGGAGTCACCTAGTGCAG | 63700 fluorescence intensity (a.u.)
TTAATTGATTTGGAAATCCTCTAGTTATCTGGATTAGTTTCGGAGTCACCTAGTGCAG | 37300 fluorescence intensity (a.u.)
TCTTGTAATTATTCTATGTTTAATACTCTAAATTAGCATCCGGAGTCACCTAGTGCAG | 20000 fluorescence intensity (a.u.)
GACTTTAATGATGCTGACACCGGCTTAATTAGTATTGCGGCGGAGTCACCTAGTGCAG | 8560 fluorescence intensity (a.u.)
TATTGATTAAACATAATGGTCTCACAATATTTTAGTTACCCGGAGTCACCTAGTGCAG | 27300 fluorescence intensity (a.u.)
